The nature of test [1]: small molecules captured by biotinylated probe aFSTL3 – biochemical, small-molecule microarray, fluorescence 635/667, stem cell growth factor project, primary screen (AID 1064).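 Also: measures binding of the biotinylated anti-FSTL3 antibody to printed compounds.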 As to conditions: higher = more signal.
Test [2] in a line: binders from COS7 lysate, DM2A8 probe, primary screen, torsin A project, cell lysate, small-molecule microarray, fluorescence 635/667 (AID 1065). The settings on record: higher = more signal, COS7 lysate expressing mutant human TOR1A.
Test [3] is described as follows: small molecules captured by biotinylated probe aFGF2 – biochemical, small-molecule microarray, fluorescence 635/667, stem cell growth factor project, primary screen (AID 1067).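 Also: measures binding of biotinylated aFGF2 protein to printed compounds on slides; z-score merges feature fluorescence and signal-to-noise across triplicate slides.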 The settings on record: higher = more signal.
A short description of test [4]: small molecules captured by biotinylated probe aFGF10 – biochemical, small-molecule microarray, fluorescence 635/667, stem cell growth factor project, primary screen (AID 1071).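 Also: score merges 667 nm spot intensity and signal to noise from triplicate slides.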 The settings on record: higher = more signal.
The target of test [5] is Neurogenic locus notch homolog protein 2 (Homo sapiens) (UniProt Q04721). In words: small molecules binding Notch2 protein – biochemical, small-molecule microarray, 635 nm fluorescence, stem cell growth factors, primary screen (AID 1073). The settings on record: higher = more signal.
The target in test [6] is Pro-neuregulin-1, membrane-bound isoform (Homo sapiens) (UniProt Q02297). In words: small molecules binding neuregulin-1 protein – biochemical, small-molecule microarray, fluorescence 635/667, psychiatric disease protein project, primary screen (AID 1075).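 Also: score combines 667 nm spot fluorescence with signal to noise.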 As to conditions: NRG1 binding, 635 nm fluorescence, higher = more signal.
Pro-neuregulin-1, membrane-bound isoform (Homo sapiens), sequence (Q02297 whole entry, looked up, the tested form may be a part, canonical isoform): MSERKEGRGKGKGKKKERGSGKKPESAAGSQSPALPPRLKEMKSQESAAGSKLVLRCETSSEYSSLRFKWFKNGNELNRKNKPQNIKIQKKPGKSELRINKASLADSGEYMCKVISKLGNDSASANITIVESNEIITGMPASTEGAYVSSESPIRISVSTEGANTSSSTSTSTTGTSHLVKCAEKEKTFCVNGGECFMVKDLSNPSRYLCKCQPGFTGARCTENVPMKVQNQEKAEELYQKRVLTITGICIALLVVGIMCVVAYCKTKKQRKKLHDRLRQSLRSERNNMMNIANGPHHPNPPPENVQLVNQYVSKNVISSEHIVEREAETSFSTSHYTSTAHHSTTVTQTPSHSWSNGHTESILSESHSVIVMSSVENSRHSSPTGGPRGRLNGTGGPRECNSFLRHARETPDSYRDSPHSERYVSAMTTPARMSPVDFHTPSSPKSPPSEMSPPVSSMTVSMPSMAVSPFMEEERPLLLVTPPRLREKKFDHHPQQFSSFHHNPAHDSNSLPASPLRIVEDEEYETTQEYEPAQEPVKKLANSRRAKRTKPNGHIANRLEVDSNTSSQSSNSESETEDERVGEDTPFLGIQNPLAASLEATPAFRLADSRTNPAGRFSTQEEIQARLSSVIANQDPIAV
Test [7] relates to Neuregulin-1 EGF-like domain. In words: small molecules binding NRG1 EGF domain – biochemical, small-molecule microarray, 635 nm fluorescence, primary screen (AID 1081).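 Also: binding of the protein to compounds printed on small-molecule microarray slides.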 As to conditions: higher = more signal.
The nature of test [8]: FRG1 expression reporter modulators in myotubes – cell-based, C2C12 myotubes, firefly/Renilla luciferase, luminescence, FRG1 inhibition for FSHD, primary screen (AID 1084). The settings on record: FRG1 promoter luciferase, higher = more signal, called active from +8 up or from −8 down.
Test [9] in a line: small molecules captured by biotinylated probe aFST – biochemical, small-molecule microarray, fluorescence 635/667, stem cell growth factor project, primary screen (AID 1086).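 Also: score merges 667 nm fluorescence with signal-to-noise of each printed compound spot.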 The settings on record: higher = more signal.
The nature of test [10]: binders of probe aHhip on microarray, primary screen, stem cell growth factor project, biochemical, small-molecule microarray, fluorescence 635/667 (AID 1087).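 Also: score merges spot fluorescence at 667nm with spot signal to noise ratio.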 The settings on record: higher = more signal.
Test [11] deals with PRMT1 (protein arginine N-methyltransferase 1). In words: small molecules binding arginine methyltransferase PRMT1 – biochemical, small-molecule microarray, 635 nm fluorescence, primary screen (AID 1088).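 Also: binding of Prmt1 protein to compounds spotted on small-molecule microarray slides.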 The settings on record: higher = more signal.
Test [12] is described as follows: growth effects on S. cerevisiae YJM789 – YJM789 clinical isolate, OD600, 24 h, basal, primary screen (AID 1089).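 Also: growth of clinical yeast isolate S. cerevisiae YJM 789 seeded 1000 cells per well; test concentration not given here.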 The settings on record: higher = more signal, called active from +8 up or from −8 down.
Test [13] in a line: S. pombe growth modifiers, basal conditions – strain 972, OD600, 24 h, no modulator, primary screen (AID 1090).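 Also: basal condition with compound alone and no growth modifier present; test concentration not given here.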 The settings on record: S. pombe 972 growth, higher = more signal, called active from +8 up or from −8 down.
The nature of test [14]: budding yeast growth modifiers under rapamycin – strain BY4716, OD600, 96 h, primary screen (AID 1091). Also: test concentration not given here. The settings on record: S. cerevisiae BY4716 + rapamycin, higher = more signal, called active from +8 up or from −8 down.
The target in test [15] is Torsin-1A-interacting protein 2 (Homo sapiens) (UniProt Q8NFQ8). Put plainly: small molecules binding lysate-expressed LULL1 – cell lysate, human LULL1 lysate, 635/667 nm fluorescence, primary screen (AID 1092).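 Also: probe is lysate of COS7 cells overexpressing human LULL1; score merges per-feature 667 nm fluorescence with signal-to-noise.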 As to conditions: small-molecule microarray, hLULL1 lysate binding, 635 nm fluorescence; higher = more signal.
Torsin-1A-interacting protein 2 (Homo sapiens), sequence (Q8NFQ8 whole entry, looked up): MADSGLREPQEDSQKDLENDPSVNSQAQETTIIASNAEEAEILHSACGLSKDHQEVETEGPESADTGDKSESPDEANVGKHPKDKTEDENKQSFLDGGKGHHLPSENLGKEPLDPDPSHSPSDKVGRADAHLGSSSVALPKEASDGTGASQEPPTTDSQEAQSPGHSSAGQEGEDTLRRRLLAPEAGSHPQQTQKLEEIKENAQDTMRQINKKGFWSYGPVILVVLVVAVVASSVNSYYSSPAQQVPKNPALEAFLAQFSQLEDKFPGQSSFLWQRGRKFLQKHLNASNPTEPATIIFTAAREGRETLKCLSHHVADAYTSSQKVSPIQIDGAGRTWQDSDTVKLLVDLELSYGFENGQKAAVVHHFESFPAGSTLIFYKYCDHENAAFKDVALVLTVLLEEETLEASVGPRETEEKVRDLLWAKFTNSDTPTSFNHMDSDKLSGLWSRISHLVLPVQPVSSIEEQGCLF
Test [16] is described as follows: optical density change of DRC41 E. coli – strain DRC41, OD650, 24 h, E. coli filamentation project, primary screen (AID 1093).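 Also: MC1000 strain lacking acrAB efflux and sulA so SOS filamentation is blocked; test concentration not given here.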 The settings on record: E. coli DRC41 growth, higher = more signal, called active from +8 up or from −8 down.
The nature of test [17]: probe aLefty2 binding to arrayed compounds – biochemical, biotinylated probe, 635/667 nm fluorescence, primary screen (AID 1094).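 Also: score merges spot fluorescence near 667 nm with spot signal-to-noise ratio.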 The settings on record: small-molecule microarray, higher = more signal.
Test [18] deals with Noggin (protein binding on small-molecule microarray). Put plainly: small molecules binding Noggin protein – biochemical, 635/667 nm fluorescence, primary screen (AID 1095).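 Also: score merges 667 nm feature fluorescence with signal to noise over triplicate slides.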 As to conditions: 635 nm fluorescence, higher = more signal.
Test [19] concerns the target Neurogenic locus notch homolog protein 3 (Homo sapiens) (UniProt Q9UM47). In words: small molecules binding NOTCH3 protein – biochemical, 635/667 nm fluorescence, primary screen (AID 1096). As to conditions: small-molecule microarray, 635 nm fluorescence, higher = more signal.
Test [20] in a line: probe aEGFR binding to arrayed compounds – biochemical, biotinylated probe, 635/667 nm fluorescence, primary screen (AID 1097).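 Also: probe is a biotinylated anti-EGFR antibody binding compounds printed on slides; score combines fluorescence near 667 nm and signal to noise of each spot.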 As to conditions: small-molecule microarray, higher = more signal.

The structures appear in SMILES notation. Calls of active or inactive are those of the source.

Neurogenic locus notch homolog protein 3 (Homo sapiens), sequence (Q9UM47 whole entry, looked up): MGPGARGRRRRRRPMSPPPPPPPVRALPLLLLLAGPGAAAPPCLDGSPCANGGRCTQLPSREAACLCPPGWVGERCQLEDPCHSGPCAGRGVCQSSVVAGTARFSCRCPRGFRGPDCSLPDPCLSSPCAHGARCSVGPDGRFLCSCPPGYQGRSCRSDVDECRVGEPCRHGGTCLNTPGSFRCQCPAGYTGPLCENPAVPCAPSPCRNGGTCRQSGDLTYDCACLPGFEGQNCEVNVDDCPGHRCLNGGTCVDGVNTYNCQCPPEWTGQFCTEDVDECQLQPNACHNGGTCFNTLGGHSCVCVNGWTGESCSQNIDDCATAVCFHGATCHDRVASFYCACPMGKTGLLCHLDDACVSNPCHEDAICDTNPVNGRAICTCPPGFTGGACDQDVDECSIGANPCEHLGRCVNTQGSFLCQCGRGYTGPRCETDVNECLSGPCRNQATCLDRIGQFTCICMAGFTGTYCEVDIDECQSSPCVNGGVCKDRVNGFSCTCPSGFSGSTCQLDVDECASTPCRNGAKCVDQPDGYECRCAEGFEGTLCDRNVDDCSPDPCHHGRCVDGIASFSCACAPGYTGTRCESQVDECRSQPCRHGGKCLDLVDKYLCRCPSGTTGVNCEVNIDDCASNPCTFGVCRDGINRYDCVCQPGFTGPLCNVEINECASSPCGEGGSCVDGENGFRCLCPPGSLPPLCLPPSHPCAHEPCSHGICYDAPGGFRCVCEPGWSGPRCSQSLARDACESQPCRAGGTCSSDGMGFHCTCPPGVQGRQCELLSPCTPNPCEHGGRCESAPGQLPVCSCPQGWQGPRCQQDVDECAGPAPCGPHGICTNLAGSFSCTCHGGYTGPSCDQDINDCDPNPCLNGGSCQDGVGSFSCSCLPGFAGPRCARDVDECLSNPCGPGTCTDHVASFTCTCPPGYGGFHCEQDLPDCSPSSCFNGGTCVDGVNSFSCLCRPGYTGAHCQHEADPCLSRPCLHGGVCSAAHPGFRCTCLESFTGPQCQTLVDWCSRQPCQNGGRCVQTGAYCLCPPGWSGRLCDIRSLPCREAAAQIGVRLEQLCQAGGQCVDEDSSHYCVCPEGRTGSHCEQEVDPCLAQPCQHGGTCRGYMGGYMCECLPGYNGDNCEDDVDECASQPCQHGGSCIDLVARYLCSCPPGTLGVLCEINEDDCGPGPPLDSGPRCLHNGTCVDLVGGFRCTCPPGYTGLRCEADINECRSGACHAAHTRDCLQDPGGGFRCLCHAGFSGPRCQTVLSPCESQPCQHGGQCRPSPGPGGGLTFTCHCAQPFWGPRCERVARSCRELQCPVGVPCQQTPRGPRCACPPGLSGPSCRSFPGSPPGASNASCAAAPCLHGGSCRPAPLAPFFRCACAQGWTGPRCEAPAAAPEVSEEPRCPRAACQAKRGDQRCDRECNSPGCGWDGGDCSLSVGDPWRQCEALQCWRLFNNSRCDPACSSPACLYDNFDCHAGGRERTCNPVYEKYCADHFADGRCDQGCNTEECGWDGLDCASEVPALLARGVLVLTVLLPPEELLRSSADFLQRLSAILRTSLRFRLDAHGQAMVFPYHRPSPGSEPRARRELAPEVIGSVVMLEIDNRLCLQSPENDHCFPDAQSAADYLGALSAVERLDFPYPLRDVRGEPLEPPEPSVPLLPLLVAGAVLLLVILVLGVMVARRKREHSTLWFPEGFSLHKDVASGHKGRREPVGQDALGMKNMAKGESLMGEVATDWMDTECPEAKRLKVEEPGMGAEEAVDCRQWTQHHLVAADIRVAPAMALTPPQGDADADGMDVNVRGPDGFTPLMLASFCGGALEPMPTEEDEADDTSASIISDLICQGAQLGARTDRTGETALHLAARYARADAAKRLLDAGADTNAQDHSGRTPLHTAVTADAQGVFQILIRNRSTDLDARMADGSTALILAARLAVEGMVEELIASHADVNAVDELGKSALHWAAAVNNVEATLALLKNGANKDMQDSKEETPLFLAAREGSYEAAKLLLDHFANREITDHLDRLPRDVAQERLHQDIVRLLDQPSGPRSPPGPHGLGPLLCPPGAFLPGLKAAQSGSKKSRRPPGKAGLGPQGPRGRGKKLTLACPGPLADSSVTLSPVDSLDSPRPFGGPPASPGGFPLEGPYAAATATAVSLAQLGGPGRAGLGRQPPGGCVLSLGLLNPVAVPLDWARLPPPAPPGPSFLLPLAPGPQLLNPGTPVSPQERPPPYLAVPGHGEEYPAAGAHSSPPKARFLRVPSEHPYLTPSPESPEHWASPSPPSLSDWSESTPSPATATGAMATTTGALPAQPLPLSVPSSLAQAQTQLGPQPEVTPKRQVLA

Consider `C=CCC(OC(C)=O)[C@@H]1[C@@H](N(Cc2ccc(-c3cccc(C(F)(F)F)c3)o2)C(=O)c2cccc3ccccc23)c2cc(OCCCO)ccc2N1C(=O)Cc1ccc(OC)cc1` (stereo not given in full), for which the composite z-score was -0.238 in test [1]; -0.125 in test [2]; -0.143 in test [3]; -0.0597 in test [4]; -0.386 in test [5]; 0.0701 in [6]. The composite z-score was -0.398 in test [7]; 0.378 in test [9]; -0.179 in [10]; 0.224 in [11]; 0.648 in [15]; 0.0054 in test [17]. The composite z-score in test [18] is 0.266; in test [19], 0.263; in test [20], -0.133. In addition, the z-score in test [8] is 0.317 (inactive); in test [12] it was 0.504 (inactive); in test [13], -0.117 (inactive); in test [14], -0.296 (inactive); in test [16], 0.776 (inactive).
With `CCOC(=O)C1=C[C@@H](C(C)(C)C)N(S(=O)(=O)c2ccc(C)cc2)[C@H]1c1ccccc1`, the composite z-score in test [1] came out at 0.401; in [2], 0.685; in test [3], 0.0524; in test [4], 0.69; in test [5], 1.63; in [6], 0.4. Further, the composite z-score in test [7] is 0.954; in test [9], 1.04; in [10], 0.206; in test [11], 1.22; in test [15] it was 0.928; in [17] it was 0.0194. Moreover, the composite z-score in test [18] is 0.576; in [19], 1.07; in test [20], 0.124. The z-score in test [8] is -1.66 (inactive); in [12] it was 0.826 (inactive); in test [13], 1.27 (inactive); in test [14], 1.41 (inactive); in test [16], -0.0247 (inactive).
As for `COc1ccc(C(O)C2C=CC3C(=O)N(c4ccccc4)C(=O)C3N2Nc2ccc(C(C)C)cc2)c2ccccc12` (stereo not given), the composite z-score in test [1] is -0.0766; in test [2], 0.309; in test [3], 0.0442; in [4], 0.7; in test [5], 1.59; in test [6], 1.49. Moreover, the composite z-score in test [7] was 1.16; in test [9], 1.83; in [10], -0.148; in [11] it was 1.56; in [15], 3.61; in test [17], 0.204. The composite z-score was 0.0754 in test [18], 1.07 in [19] and -0.0019 in test [20]. In addition, the z-score is -1.31 (inactive) in [8]; 0.254 (inactive) in test [12]; 0.227 (inactive) in test [13]; -0.519 (inactive) in test [14]; -1.08 (inactive) in test [16].
In the case of `COCCOC(=O)N1C(=O)[C@@]2(c3cc(C#CCCO)ccc31)[C@H](c1ccccc1OCCO)N1[C@H](c3ccccc3)[C@H](c3ccccc3)OC(=O)[C@H]1[C@@H]2C(=O)N1CCCCCCC1`, the composite z-score is 2.91 in test [1]; 0.821 in test [2]; 0.452 in test [3]; 0.413 in test [4]; 1.14 in test [5]; 1.72 in test [6]. The composite z-score in [7] amounted to 1.32; in test [9] it was 2.59; in test [10], 2.43; in test [11], 1.54; in [15] it was 3.57; in test [17], 1.39. Besides, the figures for the composite z-score in test [18], in test [19] and in [20] were 1.86, 1.05 and 0.837, respectively. Moreover, the z-score in [8] is -3.3 (inactive); in test [12] it was 1.76 (inactive); in [13], 0.11 (inactive); in test [14], 2.88 (inactive); in test [16] it was 1.06 (inactive).
For the compound `CO[C@H]1O[C@H](CO)[C@@H](OC(=O)Nc2ccc(C#N)cc2)[C@@H]2OC(=O)[C@H](Cc3cccc(Br)c3)C/C=C/C[C@@H](Cc3cccc(Br)c3)C(=O)O[C@@H]12`, the composite z-score in test [1] was -0.381; in [2], -0.0617; in [3] it was -0.0181; in test [4] it was 0.503; in test [5] it was 0.626; in test [6] it was 0.514. The composite z-score was 0.3 in [7]; 0.572 in [9]; 0.195 in test [10]; 1.24 in test [11]; 1.26 in test [15]; 0.212 in [17]. Moreover, the results for the composite z-score in test [18], in [19] and in [20] were 0.432, 0.733 and 0.11, respectively. Also, the z-score was -0.362 (inactive) in [8]; 0.471 (inactive) in test [12]; 0.0261 (inactive) in test [13]; 27.2 (active) in test [14]; 0.27 (inactive) in test [16].
